Results taken from PubChem BioAssay (NCI).
The panel holds about 79,000 compounds, 15% with a hit somewhere; the sample as a whole holds those more often. Activity calls are given as the source filed them. Rule as the data show it: active = growth inhibition above about 70%; inactive = the rest.

Tests used:
[1] = NCI Yeast Anticancer Drug Screen. Data for the rad50 strain (AID 155);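 also: 0% = growth of vehicle-only cultures of the same strain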; conditions: S. cerevisiae rad50 strain growth inhibition, stronger effect = higher value
Procedure, shortened: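 Growth of the mutant yeast was measured after compound exposure and referenced to vehicle-treated cultures.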

[2] = NCI Yeast Anticancer Drug Screen. Data for the mec2-1 strain (AID 157); conditions: S. cerevisiae mec2-1 strain, stronger effect = higher value
Procedure, shortened: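 Growth inhibition is read against vehicle-treated controls after compound exposure of the mec2-1 yeast strain, which is defective in DNA damage repair or cell cycle control.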

[3] = NCI Yeast Anticancer Drug Screen. Data for the sgs1 mgt1 strain (AID 161);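 also: 0% = growth of cultures given vehicle only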; conditions: S. cerevisiae sgs1 mgt1 strain, stronger effect = higher value
Procedure, shortened: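 Compounds are added to genetically altered yeast, and growth is compared with cultures given vehicle alone to give percent inhibition.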

[4] = NCI Yeast Anticancer Drug Screen. Data for the cln2 rad14 strain (AID 165);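 also: 0% = growth equal to vehicle treated cultures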; conditions: S. cerevisiae cln2 rad14 strain, stronger effect = higher value
Procedure, shortened: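 Growth inhibition, relative to vehicle-treated controls, is the read-out. The test organism is a yeast strain with defined genetic alterations, cln2 rad14.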

[5] = NCI Yeast Anticancer Drug Screen. Data for the bub3 strain (AID 167); conditions: S. cerevisiae bub3 mutant strain, stronger effect = higher value
Procedure, shortened: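 Whole-cell yeast assay. The mutant strain was incubated with compounds, and growth inhibition was determined by comparison with vehicle-treated cells.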

[6] = NCI Yeast Anticancer Drug Screen. Data for the mlh1 rad18 strain (AID 175); conditions: S. cerevisiae mlh1 rad18 strain growth inhibition, stronger effect = higher value
Procedure, shortened: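 Cells of a genetically altered yeast strain, deficient in DNA damage repair, were treated with compound. Their growth was then compared with that of vehicle-treated cultures to give inhibition.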

[7] = at 5.0 µM (retest, dose inferred, filed as 0.5)
[8] = at 50.0 µM (retest, dose inferred, filed as 5.0)

Measured: growth inhibition

CCOC(=O)c1ccc(NC(=O)CCl)cc1
active: [1]; [8] 99% | [2]; [8] 98% | [3]; [8] 98% | [4]; [8] 91% | [5]; [8] 95% | [6]; [8] 99%
inactive: [1]; [7] 3% | [1]; at 50.0 µM 51.9% | [2]; [7] 8% | [2]; at 50.0 µM 38.7% | [3]; [7] 21% | [3]; at 50.0 µM 67.5% | [4]; [7] 8% | [4]; at 50.0 µM 28.7% | [5]; [7] 0% | [5]; at 50.0 µM 40% | [6]; [7] 12% | [6]; at 50.0 µM 64.2%

Cc1ccc(-c2c(N)[n+]([O-])c3ccccc3[n+]2[O-])cc1
active: [1]; [8] 95% | [1]; at 50.0 µM 99.3% | [2]; [8] 99% | [2]; at 50.0 µM 99.3% | [3]; [8] 100% | [3]; at 50.0 µM 99.2% | [4]; [8] 98% | [4]; at 50.0 µM 98.3% | [5]; [8] 99% | [5]; at 50.0 µM 99.2% | [6]; [7] 81% | [6]; [8] 99% | [6]; at 50.0 µM 99%
inactive: [1]; [7] 34% | [2]; [7] 32% | [3]; [7] 47% | [4]; [7] 46% | [5]; [7] 54%

CSc1ccc(NC(=S)SC(C)C)cc1Cl
active: [1]; [8] 98% | [1]; at 50.0 µM 99% | [2]; [8] 99% | [2]; at 50.0 µM 99.3% | [3]; [8] 99% | [3]; at 50.0 µM 99.4% | [4]; [8] 97% | [4]; at 50.0 µM 99% | [5]; [8] 99% | [5]; at 50.0 µM 99.4% | [6]; [8] 99% | [6]; at 50.0 µM 99%
inactive: [1]; [7] 15% | [2]; [7] 1% | [3]; [7] 19% | [4]; [7] -32% | [5]; [7] -6% | [6]; [7] 19%

CN1C=C(C#N)CCC1Sc1ccc(Cl)cc1 (configuration not stated)
inactive: [1]; [7] -7% | [1]; [8] 38% | [1]; at 50.0 µM 58.1% | [2]; [7] 5% | [2]; [8] 65% | [2]; at 50.0 µM 58.6% | [3]; [7] 3% | [3]; [8] 54% | [4]; [7] -3% | [4]; [8] 11% | [5]; [7] -4% | [5]; [8] 60% | [5]; at 50.0 µM 59.3% | [6]; [7] 22%
active: [3]; at 50.0 µM 92.6% | [4]; at 50.0 µM 76.8% | [6]; [8] 82% | [6]; at 50.0 µM 86.9%

CCOC(=O)C(CC)(CCc1ccccc1[N+](=O)[O-])C(=O)OCC
active: [5]; at 50.0 µM 75.9%
inactive: [1]; [7] 8% | [1]; [8] -24% | [1]; at 50.0 µM 61.2% | [2]; [7] -3% | [2]; [8] -2% | [2]; at 50.0 µM -6.6% | [3]; [7] 9% | [3]; [8] 37% | [3]; at 50.0 µM 39.2% | [4]; [7] 0% | [4]; [8] -17% | [4]; at 50.0 µM -18.1% | [5]; [7] 6% | [5]; [8] 24% | [6]; [7] 17% | [6]; [8] 13% | [6]; at 50.0 µM 60.9%

COC(=O)C(=O)C(C(=O)C(=O)Nc1ccc(C)cc1C)c1nc2ccccc2[nH]c1=O (configuration not stated)
inactive: [1]; [7] 21% | [1]; [8] 21% | [1]; at 50.0 µM 17% | [2]; [7] 8% | [2]; [8] 8% | [2]; at 50.0 µM 20.8% | [3]; [7] -2% | [3]; [8] -2% | [3]; at 50.0 µM 39.2% | [4]; [7] 5% | [4]; [8] 5% | [4]; at 50.0 µM -57.3% | [5]; [7] -6% | [5]; [8] -6% | [5]; at 50.0 µM 34% | [6]; [7] 7% | [6]; [8] 7% | [6]; at 50.0 µM 49.8%

C/C=C/C1=C(Cl)C(=O)[C@@H](Cl)[C@@]1(O)C(=O)OC
inactive: [1]; [7] 48% | [2]; [7] 61% | [4]; [7] 21% | [5]; [7] 66%
active: [1]; [8] 97% | [1]; at 50.0 µM 87% | [2]; [8] 99% | [2]; at 50.0 µM 90.1% | [3]; [7] 78% | [3]; [8] 99% | [3]; at 50.0 µM 91% | [4]; [8] 97% | [4]; at 50.0 µM 79.2% | [5]; [8] 95% | [5]; at 50.0 µM 87.3% | [6]; [7] 85% | [6]; [8] 99% | [6]; at 50.0 µM 90.2%

Cc1c(NC(=O)/C(=N/NC(=S)N=N)C2C(=O)CC(C)(C)CC2=O)c(O)c2ccccc2c1O
inactive: [1]; [7] 14% | [2]; [7] 7% | [3]; [7] 7% | [4]; [7] -1% | [4]; at 50.0 µM 47% | [5]; [7] 16% | [6]; [7] 9%
active: [1]; [8] 98% | [1]; at 50.0 µM 95.3% | [2]; [8] 99% | [2]; at 50.0 µM 81.2% | [3]; [8] 99% | [3]; at 50.0 µM 84.8% | [4]; [8] 99% | [5]; [8] 98% | [5]; at 50.0 µM 90.9% | [6]; [8] 98% | [6]; at 50.0 µM 93%

Cc1ccc(S(=O)(=O)/C=C2\COc3ccccc3C2=O)cc1
inactive: [1]; [7] 51% | [2]; [7] 65% | [4]; [7] 44%
active: [1]; [8] 99% | [1]; at 50.0 µM 99.2% | [2]; [8] 99% | [2]; at 50.0 µM 99.7% | [3]; [7] 90% | [3]; [8] 100% | [3]; at 50.0 µM 99.2% | [4]; [8] 99% | [4]; at 50.0 µM 99% | [5]; [7] 77% | [5]; [8] 99% | [5]; at 50.0 µM 99.5% | [6]; [7] 79% | [6]; [8] 99% | [6]; at 50.0 µM 99.5%
